# In PubChem BioAssay (NCATS):
# Results filed as inconclusive are left out. A number with no mark means an inactive call. Calls of active or inactive are those of the source. Calls follow the shape of the dose curve; as a rule, active = well fitted cell-killing curve with a large enough effect; inconclusive = small, poorly fitted or top-dose-only effect; inactive = flat fitted curve, though single readings scatter.
# Assay: Quantitative highthroughput screen to assess conditional lethalithy of NOMO1 cells grown in RPMI1640 with untreated serum (RPMI+s) (AID 1963876); also: nearly all actives have a fitted effect of over 35% in size;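 as to viability: 100% = DMSO wells and 0% = empty wells without cells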
# Conditions: NOMO1 AML cells in RPMI+serum, CellTiter-Glo viability, 48 h; series mostly up to 45.8 µM; viability: at the top concentration
# How it was run: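 Each medium arm—HPLM with 10% dialyzed FBS, or RPMI1640 with 5 mM glucose and 10% untreated or dialyzed FBS—was screened against an 11-point, 3-fold compound titration for 48 h at 37 °C, with CellTiter-Glo luminescence as endpoint.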
# Potency is read from the fitted curve at half-maximal effect.
SMILES,Potency,viability [%]
CN1CCN(c2ccc(C(=O)Nc3n[nH]c4ccc(Cc5cc(F)cc(F)c5)cc34)c(NC3CCOCC3)c2)CC1,26.3 µM (active),
O=C(O)c1ccc2c(c1)nc(Nc1cccc(Cl)c1)c1ccncc12,5.9 µM (active),
CN1C2CCC1CC(OC(=O)C(CO)c1ccccc1)C2 (stereo not given),,97.2
CCCCS(=N)(=O)CCC(N)C(=O)O (stereo not given),,102
Clc1ccc2c(c1)C(N1CCNCC1)=Nc1ccccc1O2,,97.3
Fc1ccc(CNc2ncnc3ccc(F)cc23)cc1,,95.2
O=C1NC(=O)C(c2cnc3ccccn23)=C1c1cn2c3c(cccc13)CN(C(=O)N1CCOCC1)CC2,,111
CO[C@@H]1C(N(C)C(=O)c2ccccc2)C[C@H]2O[C@]1(C)n1c3ccccc3c3c4c(c5c6ccccc6n2c5c31)C(=O)NC4=O (stereo not given in full),14.8 µM (active),
CC(C)(C)c1cc(C(C)(C)C)c(NC(=O)c2c[nH]c3ccccc3c2=O)cc1O,,92.7
CC(C)c1cc(-c2n[nH]c(=O)n2-c2ccc3c(ccn3C)c2)c(O)cc1O,0.118 µM (active),
Cc1ccc(C(=O)Nc2cccc(C(F)(F)F)c2)cc1-c1ccc2nc(NCCN3CCOCC3)ncc2c1,5.9 µM (active),
COc1ccc(-c2oc3c(CC=C(C)C)c(O)cc(O)c3c(=O)c2O)cc1,,105
Cc1ccc(F)c(NC(=O)Nc2ccc(-c3cccc4[nH]nc(N)c34)cc2)c1,,88.5
COCCCOc1cc(C[C@@H](C[C@H](N)[C@@H](O)C[C@H](C(=O)NCC(C)(C)C(N)=O)C(C)C)C(C)C)ccc1OC,,95.8
Clc1ccccc1C(c1ccccc1)(c1ccccc1)n1ccnc1,,70.1
C=CC(=O)Nc1ccc2ncnc(Nc3ccc(OCc4cccc(F)c4)c(Cl)c3)c2c1,2.64 µM (active),
O=c1c(O)c(-c2ccc(O)c(O)c2)oc2cc(O)cc(O)c12,,92.6
CCCc1cc(C(N)=S)ccn1,,90.6
CC(=O)Nc1ccc([C@H](C)C(=O)Nc2ncc(C(C)C)s2)cc1,4.69 µM (active),
Nc1nc(Nc2ccc(S(N)(=O)=O)cc2)nn1C(=O)c1c(F)cccc1F,16.6 µM (active),

SMILES,Potency,viability [%]
CC(C)C[C@H](NC(=O)CNC(=O)c1cc(Cl)ccc1Cl)B1OC(=O)CC(CC(=O)O)(C(=O)O)O1 (stereo not given in full),0.372 µM (active),
CNC(=O)c1ccc2c(C(=Nc3cccc(CN(C)C)c3)c3ccccc3)c(O)[nH]c2c1,20.9 µM (active),
C[C@H]1COC2=C1C(=O)C(=O)c1c2ccc2c1CCCC2(C)C,,95.9
O=C(c1ccc(F)cc1)N1CCC[C@H](c2nc(-c3ccc(F)cc3)no2)C1,,96.8
CC(=O)NC(C)c1ccc(Oc2ccc(OC(C)C)cc2)cc1 (stereo not given),,97.3
COc1c2occc2cc2ccc(=O)oc12,,105
COc1ccc(-n2nc(C(N)=O)c3c2C(=O)N(c2ccc(N4CCCCC4=O)cc2)CC3)cc1,0.118 µM (active),
O=C(O)CCCCCC(=O)NN=C1CCCC1,,113
Cc1cc2c(F)c(Oc3ncnn4cc(OC[C@@H](C)O)c(C)c34)ccc2[nH]1,,97.7
O=C(O)CCNC(=O)c1ccc(N=Nc2ccc(O)c(C(=O)O)c2)cc1,,71.9
CNC(=O)[C@H](Cc1ccccc1)NC(=O)[C@H](CC(C)C)[C@H](CSc1cccs1)C(=O)NO,,110
N#Cc1ccnc(Nc2cc(C3CCN(C4COC4)CC3)cc(N3CCC(F)(F)C3)n2)c1,13.2 µM (active),
Cc1cc([C@@H](C)Nc2ccccc2C(=O)O)c2nc(N3CCOCC3)cc(=O)n2c1,13.6 µM (active),
O=C1CCCC2=C1C(c1[nH]ncc1Cl)N=C(Nc1nc3ccccc3o1)N2 (stereo not given),,78.4
CCN1CCN(c2ccc(Nc3cc(N(C)C(=O)Nc4c(Cl)c(OC)cc(OC)c4Cl)ncn3)cc2)CC1,5.26 µM (active),
Cc1nc(Nc2n[nH]c3c2CN(C(=O)N[C@H](CN(C)C)c2ccccc2)C3(C)C)c2sccc2n1,1.32 µM (active),
CC(=O)CC(c1ccccc1)c1c(O)c2ccccc2oc1=O (stereo not given),,113
CCc1ccc(C(=O)Nc2cc(CN3CCN(C)CC3)cc(C(F)(F)F)c2)cc1C#Cc1cnc2ccnn2c1,,96.3
CON(C)C(=O)N1N=C(c2cc(F)ccc2F)S[C@@]1(CCCN)c1ccccc1,0.0209 µM (active),
N#CC1(c2ccc(NC(=O)c3cccnc3NCc3ccncc3)cc2)CCCC1,,105
